Source: PubChem BioAssay (several laboratories)
An excerpt weighted towards active compounds, which were near 2.9% of everything screened.
MEKK2mut PB1 HTS: MEK5 binding signal on mutant MEKK2 PB1, primary screen, biochemical, multiplex bead flow cytometry, Alexa488-MEK5; AID 1530, 2009; percent response, % at 10 µM; 0.35% of 290,000 active; Alexa488-MEK5 binding to MEKK2 mutant; in the data active = percent response above about 24%, passing the limit was not always enough
dFosB act: activators of delta FosB homodimer, primary screen, biochemical, fluorescence polarization, TAMRA-CDK5 oligo, single point | activation, % at 25 µM | AID 493131, 2011 | 0.99% of 340,000 active | purified delta FosB; percent of positive-control signal above neutral wells | Protein FosB (Mus musculus), P13346;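 active = mean activation above about 17%, with every replicate also reaching it, limit read from the data, passing the limit was not always enough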
DNA FID counter: compounds displacing fluorescent DNA intercalator, primary screen, artefact control for HCV NS3 helicase inhibitor project, biochemical, FID fluorescence. DNA fluorescent intercalator displacement. inhibition, % at 7.9 µM. 0.17% of 290,000 active. AID 1845, 2009; in the data active = inhibition above about 37%;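 also: 0% = vehicle and 100% = reference compound; higher means more ethidium bromide displaced from hairpin DNA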
MEKK3 PB1 HTS: modulators of MEKK3-MEK5 PB1 binding, primary screen, biochemical, wildtype MEKK3, multiplex bead flow cytometry, Alexa488-MEK5; Mitogen-activated protein kinase kinase kinase 3 (Homo sapiens), Q99759; bead-based flow cytometry, Alexa488-MEK5 binding to MEKK3; actives lie on both sides; 0 = blocked by unlabeled MEK5, 100 = vehicle; binding response (% of control), % at 10 µM; 1.4% of 290,000 active;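 active = binding response more than 3 SD above or below the average of its plate-row segment, actives on both sides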;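 also: Alexa488 bead fluorescence after subtracting the streptavidin-only scavenger bead signal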
Target sequence (Q99759 whole entry, looked up): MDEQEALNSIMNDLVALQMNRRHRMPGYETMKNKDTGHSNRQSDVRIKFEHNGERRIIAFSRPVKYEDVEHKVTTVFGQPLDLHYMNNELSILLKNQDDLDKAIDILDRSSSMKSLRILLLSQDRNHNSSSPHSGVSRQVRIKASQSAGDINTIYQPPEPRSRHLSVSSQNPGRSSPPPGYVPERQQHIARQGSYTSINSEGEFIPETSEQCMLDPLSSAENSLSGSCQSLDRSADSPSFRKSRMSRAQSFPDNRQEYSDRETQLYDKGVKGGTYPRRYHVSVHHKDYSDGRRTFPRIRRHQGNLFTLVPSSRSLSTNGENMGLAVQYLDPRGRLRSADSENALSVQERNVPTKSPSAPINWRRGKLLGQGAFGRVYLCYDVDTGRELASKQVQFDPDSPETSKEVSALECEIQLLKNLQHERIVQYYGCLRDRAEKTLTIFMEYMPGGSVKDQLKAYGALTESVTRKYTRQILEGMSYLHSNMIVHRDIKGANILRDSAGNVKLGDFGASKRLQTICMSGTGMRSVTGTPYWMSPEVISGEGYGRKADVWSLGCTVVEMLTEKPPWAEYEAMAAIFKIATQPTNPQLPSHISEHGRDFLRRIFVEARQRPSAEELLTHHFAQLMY
MEKK2wt PB1 HTS: modulators of MEK5 binding to wildtype MEKK2, primary screen, biochemical, multiplex bead flow cytometry, Alexa488-MEK5; Mitogen-activated protein kinase kinase kinase 2 (Homo sapiens), Q9Y2U5; binding response (% of control), % at 10 µM; 1.1% of 290,000 active; Alexa488-MEK5 binding to MEKK2 WT; actives lie on both sides; in the data active = binding response below about 67% or above about 130%
MEKK2wt confirm: modulators of MEK5 binding to wildtype MEKK2, confirmation, biochemical, single concentration, multiplex bead flow cytometry; shares compounds with MEKK3 PB1 HTS; Alexa488-MEK5 binding to MEKK2 WT; actives lie on both sides; binding response (% of control), % at 10 µM; 2.4% of 5,900 active; AID 1892, 2009; in the data active = binding response below about 16% or above about 210%; inactive = in between
MEKK2mut-MEK5: mutant MEKK2 PB1-MEK5 binding signal retest – biochemical, single concentration, multiplex bead flow cytometry, confirmation; percent response, % at 10 µM; shares compounds with MEKK3 PB1 HTS; 2% of 5,900 active; AID 1893, 2009; Alexa488-MEK5 binding to MEKK2 mutant; in the data active = percent response mostly above about 71%, no sharp cut-off; inactive = mostly below about 38%;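 also: higher means compound restores mutant binding toward wildtype level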
MEKK3-MEK5 inh: MEKK3 wild-type PB1 binding to MEK5, inhibitors, confirmation, biochemical, bead multiplex flow cytometry, single concentration, wildtype; binding response (% of control), % at 10 µM; shares compounds with MEKK3 PB1 HTS; AID 1894, 2009; Alexa488-MEK5 binding to MEKK3; hits give low values; 1.8% of 5,900 active;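 active = binding response below 72% of control, or above a set upper limit, though filed actives all read lower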;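 also: 100% = DMSO only wells and 0% = binding blocked by excess unlabeled MEK5; lower values mean stronger disruption of MEK5 binding to MEKK3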
* = called active by the depositor; [ ] = another dose, or the depositor's remark.

What do the screens show for `COc1cc(C2NC(=S)NC3=C2CCc2ccccc23)cc(OC)c1OC` (stereo unspecified)?
MEKK2mut PB1 HTS: 0.0; dFosB act: -2.0; DNA FID counter: -15.4; MEKK3 PB1 HTS: 142.0*; MEKK2wt PB1 HTS: 109.0; MEKK2wt confirm: 98.0; MEKK2mut-MEK5: 1.0; MEKK3-MEK5 inh: 104.0

How did Cc1ccc(S(=O)(=O)N2CCOCC2)cc1NC(=O)COc1ncnc2ccccc12 do in these assays?
MEKK2mut PB1 HTS: -1.0; dFosB act: -4.3; DNA FID counter: -5.0; MEKK3 PB1 HTS: 103.0; MEKK2wt PB1 HTS: 104.0

Results for C#CCOCCOCCOCCNc1nc(N2CCN(C(=O)[C@H](Cc3cc4ccccc4[nH]3)n3cc([C@@H](N)C(C)CC)nn3)CC2)nc(N2CCN(C(=O)[C@H](Cc3cc4ccccc4[nH]3)n3cc([C@@H](N)CC(C)C)nn3)CC2)n1 (stereo partly specified) ?
MEKK2mut PB1 HTS: 13.0; DNA FID counter: 40.8*; MEKK3 PB1 HTS: 99.0; MEKK2wt PB1 HTS: 205.0*; MEKK2wt confirm: 249.0*; MEKK2mut-MEK5: 76.0*; MEKK3-MEK5 inh: 109.0

What do the screens show for `Cc1cc(C)c[n+](-c2nc3ccccc3nc2[N-]S(=O)(=O)c2ccc(Cl)cc2)c1`?
MEKK2mut PB1 HTS: 0.0; dFosB act: -7.9; DNA FID counter: -22.3; MEKK3 PB1 HTS: 137.0*; MEKK2wt PB1 HTS: 111.0; MEKK2wt confirm: 103.0; MEKK2mut-MEK5: 2.0; MEKK3-MEK5 inh: 103.0

Results for COC(=O)[C@H](CC(C)C)NS(=O)(=O)N[C@@H](CC(C)C)C(=O)OC ?
dFosB act: 3.9

Results for COCCNC(=O)C(=O)NCC1OCCN1S(=O)(=O)c1cccs1 (stereo unspecified) ?
MEKK2mut PB1 HTS: -13.0; dFosB act: -4.7; DNA FID counter: -4.6; MEKK3 PB1 HTS: 92.0; MEKK2wt PB1 HTS: 98.0

How did CCCOc1ccccc1N/C(=N/c1nc(C)cc(C)n1)NC(=O)Nc1ccc(Cl)cc1 do in these assays?
MEKK2mut PB1 HTS: 1.0; dFosB act: -2.8; DNA FID counter: 0.0; MEKK3 PB1 HTS: 101.0; MEKK2wt PB1 HTS: 99.0

What do the screens show for `S=c1[nH]nc(COc2ccc(Cl)cc2)n1Cc1ccco1`?
MEKK2mut PB1 HTS: 6.0; dFosB act: 0.8; DNA FID counter: -19.6; MEKK3 PB1 HTS: 155.0*; MEKK2wt PB1 HTS: 126.0; MEKK2wt confirm: 105.0; MEKK2mut-MEK5: 2.0; MEKK3-MEK5 inh: 103.0

Results for c1ccc2c(-c3cn4ccccc4n3)c[nH]c2c1 ?
MEKK2mut PB1 HTS: 2.0; DNA FID counter: 0.2; MEKK3 PB1 HTS: 100.0; MEKK2wt PB1 HTS: 63.0*[inhibitor]; MEKK2wt confirm: 115.0; MEKK2mut-MEK5: 19.0; MEKK3-MEK5 inh: 108.0

How did CC(=O)Nc1ccc(SC[C@H](c2ccccc2)N2CCN(CCc3ccccc3)CCC2=O)cc1 do in these assays?
MEKK2mut PB1 HTS: 5.0; MEKK3 PB1 HTS: 104.0; MEKK2wt PB1 HTS: 112.0

Results for O=c1cc(N2CCC3(CC2)OCCO3)[nH]c(=O)n1-c1ccc(Br)cc1 ?
MEKK2mut PB1 HTS: 2.0; dFosB act: -0.2; DNA FID counter: 1.5; MEKK3 PB1 HTS: 51.0*[inhibitor]; MEKK2wt PB1 HTS: 102.0; MEKK2wt confirm: 97.0; MEKK2mut-MEK5: -2.0; MEKK3-MEK5 inh: 102.0

Results for Cn1c(-c2ccc(C(C)(C)C)cc2)n[nH]c1=S ?
MEKK2mut PB1 HTS: -9.0; dFosB act: -4.3; DNA FID counter: -13.7; MEKK3 PB1 HTS: 81.0*[inhibitor]; MEKK2wt PB1 HTS: 92.0; MEKK2wt confirm: 111.0; MEKK2mut-MEK5: 9.0; MEKK3-MEK5 inh: 105.0

Results for CC(=O)Nc1ccc(NC(=O)C(C)OC(=O)CCCOc2ccc(Cl)cc2C)cc1 (stereo unspecified) ?
dFosB act: -10.7

What do the screens show for `COc1cc(OC)cc(C(=O)Nc2nnc(Cc3ccc(OC)c(OC)c3)s2)c1`?
MEKK2mut PB1 HTS: -7.0; dFosB act: -2.5; DNA FID counter: -14.2; MEKK3 PB1 HTS: 94.0; MEKK2wt PB1 HTS: 92.0

What do the screens show for `COc1ccc(C(N)CCc2ccco2)cc1` (stereo unspecified)?
MEKK2mut PB1 HTS: 27.0*; dFosB act: -5.7; DNA FID counter: -13.1; MEKK3 PB1 HTS: 113.0; MEKK2wt PB1 HTS: 132.0; MEKK2wt confirm: 119.0; MEKK2mut-MEK5: 15.0; MEKK3-MEK5 inh: 98.0

What do the screens show for `COc1ccc(CN2CCC(n3nccc3NC(=O)C3CCCC3)CC2)cc1`?
MEKK2mut PB1 HTS: 20.0; dFosB act: -7.9; DNA FID counter: 3.9; MEKK3 PB1 HTS: 108.0; MEKK2wt PB1 HTS: 144.0*; MEKK2wt confirm: 142.0; MEKK2mut-MEK5: 26.0; MEKK3-MEK5 inh: 110.0

What do the screens show for `COc1ccc(CCNC(=O)Cn2cnc3ccccc3c2=O)cc1OC`?
MEKK2mut PB1 HTS: 0.0; dFosB act: 3.2; DNA FID counter: -2.5; MEKK3 PB1 HTS: 129.0*; MEKK2wt PB1 HTS: 105.0; MEKK2wt confirm: 105.0; MEKK2mut-MEK5: -1.0; MEKK3-MEK5 inh: 100.0

How did COc1ccc(/C=C/C(=O)Nc2ccccc2C(=O)NCC(c2ccc(OC)cc2)N(C)C)cc1 (stereo unspecified) do in these assays?
MEKK2mut PB1 HTS: 8.0; dFosB act: -1.6; DNA FID counter: 19.0; MEKK3 PB1 HTS: 105.0; MEKK2wt PB1 HTS: 129.0

Results for CN1CCN(C(=O)/C(=C\c2cccs2)NC(=O)c2ccco2)CC1 ?
MEKK2mut PB1 HTS: 0.0; dFosB act: 6.5; DNA FID counter: 1.7; MEKK3 PB1 HTS: 134.0*; MEKK2wt PB1 HTS: 108.0; MEKK2wt confirm: 107.0; MEKK2mut-MEK5: 7.0; MEKK3-MEK5 inh: 107.0

What do the screens show for `O=C(NNc1ncnc2sccc12)c1ccc(Cl)cc1`?
MEKK2mut PB1 HTS: 0.0; dFosB act: 0.4; DNA FID counter: -2.0; MEKK3 PB1 HTS: 103.0; MEKK2wt PB1 HTS: 101.0

What do the screens show for `O=S(=O)(c1ccccc1)N1CCN(c2nnnn2-c2ccccc2)CC1`?
MEKK2mut PB1 HTS: 5.0; dFosB act: inconclusive; DNA FID counter: -13.5; MEKK3 PB1 HTS: 110.0; MEKK2wt PB1 HTS: 107.0

Results for CC(=O)N1CCc2ccc(S(=O)(=O)N3CCN(C)CC3)cc21 ?
MEKK2mut PB1 HTS: -1.0; dFosB act: 1.4; DNA FID counter: 4.5; MEKK3 PB1 HTS: 94.0; MEKK2wt PB1 HTS: 96.0
